Assay results taken from PubChem BioAssay AID1159580 (chemical genetic matrix, 2015).
The whole screen tested about 5,500 compounds, of which about 2,000 (36%) were called active. Not shown: some 18% with an inconclusive outcome. Rule as the data show it: active = normalized growth mostly below about 0.91 (no sharp cut-off); inconclusive = no clear call, values can overlap the other calls; inactive = mostly above about 0.92. This is one part of the list.

Test: chemical genetic growth profiling, strain panel (AID 1159580);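 also: tested at 20 µM; growth read once vehicle control cultures reached saturation at 30 °C; 1 = growth at the plate median or of vehicle wells; lower values mean less growth of the strain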
Settings: growth OD
[1] = S. cerevisiae deletion strains, locus YHR030C, strain SLT2, hits give low values

Measured: normalized growth

Cc1noc(C)c1C(=O)N1CCOCC1
inactive: S. cerevisiae deletion strains, locus YAL013W, strain DEP1, hits give low values 1 | S. cerevisiae deletion strains, locus YBR229C, strain ROT2, hits give low values 0.998 | S. cerevisiae deletion strains, locus YDL101C, strain DUN1, hits give low values 1 | S. cerevisiae deletion strains, locus YDR150W, strain NUM1, hits give low values 0.971 | S. cerevisiae deletion strains, locus YEL061C, strain CIN8, hits give low values 1.01 | S. cerevisiae deletion strains, locus YGR078C, strain PAC10, hits give low values 1 | [1] 1.07 | S. cerevisiae deletion strains, locus YHR087W, strain rtc3, hits give low values 1 | S. cerevisiae deletion strains, locus YJR043C, strain POL32, hits give low values 1 | S. cerevisiae deletion strains, locus YJR075W, strain HOC1, hits give low values 1 | S. cerevisiae deletion strains, locus YLR039C, strain RIC1, hits give low values 1.03 | S. cerevisiae deletion strains, locus YLR058C, strain SHM2 (second series), hits give low values 1 | S. cerevisiae deletion strains, locus YLR085C, strain ARP6, hits give low values 1.04 | S. cerevisiae deletion strains, locus YLR262C, strain YPT6, hits give low values 1.01 | S. cerevisiae deletion strains, locus YML094W, strain GIM5, hits give low values 1.02 | S. cerevisiae deletion strains, locus YMR219W, strain ESC1, hits give low values 0.993 | S. cerevisiae deletion strains, locus YMR263W, strain SAP30, hits give low values 0.982 | S. cerevisiae deletion strains, locus YNL153C, strain GIM3, hits give low values 0.996 | S. cerevisiae deletion strains, locus YNL298W, strain CLA4 (second series), hits give low values 1.02 | S. cerevisiae deletion strains, locus YNL322C, strain KRE1, hits give low values 0.995 | S. cerevisiae deletion strains, locus YNR030W, strain Alg12, hits give low values 1.02 | S. cerevisiae deletion strains, locus YPL055C, strain LGE1, hits give low values 1 | S. cerevisiae deletion strains, locus YPL241C, strain CIN2, hits give low values 1.06 | S. cerevisiae deletion strains, locus YPR135W, strain CTF4, hits give low values 1.02 | S. cerevisiae strains, strain wild type, hits give low values 1.01

O=Cc1ccccc1O[C@@H]1O[C@H](CO)[C@H](O)[C@@H](O)[C@H]1O
inactive: [1] 1.06 | S. cerevisiae deletion strains, locus YHR079C, strain IRE1, hits give low values 1.06 | S. cerevisiae deletion strains, locus YJL095W, strain BCK1, hits give low values 0.996 | S. cerevisiae deletion strains, locus YJR066W, strain TOR1, hits give low values 0.99 | S. cerevisiae deletion strains, locus YLR113W, strain HOG1, hits give low values 1.03 | S. cerevisiae deletion strains, locus YNL183C, strain NPR1, hits give low values 0.992 | S. cerevisiae deletion strains, locus YOR231W, strain MKK1, hits give low values 1.06 | S. cerevisiae deletion strains, locus YPL256C, strain CLN2, hits give low values 1.06
